The nature of assay [1]: antimalarial activity against Dd2 strain (AID 2302;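 active = growth inhibition above 50% at the single 2 µM test dose, taken to imply half-maximal potency below 2 µM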;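 note: 0% = DMSO untreated growth and 100% = chloroquine plus artemisinin killed control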). The conditions noted are these: P. falciparum Dd2 in RBCs, LDH growth readout, 72 h; at 2 µM; hits give high values.
A short description of assay [2]: HepG2 cytotoxicity, primary screen, cytotoxicity control for P. falciparum antimalarial project, cell-based, ATP luminescence (AID 2303;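 active = inhibition above 50%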;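 note: 0% = DMSO wells and 100% = digitonin-killed cells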). Conditions: HepG2 viability, 24-48 h, at 10 µM, hits give high values.
In assay [3] the target is L-lactate dehydrogenase (Plasmodium falciparum (isolate CDC / Honduras)) (UniProt Q27743). Description: PfLDH activity inhibition – cell lysate, 3D7 strain, counter-screen for P. falciparum growth inhibition project (AID 2304).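 Note: 0% = vehicle and 100% = reference inhibitor.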 The conditions noted are these: P. falciparum 3D7 crude extract, LDH APAD/NBT absorbance; at 2 µM; hits give high values. For orientation: Counterscreens check selectivity or assay interference.

A short description of assay [4]: inhibition of 3D7 malaria parasite growth – strain 3D7 (AID 2306).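 Note: 0% = DMSO wells and 100% = chloroquine plus artemisinin control wells.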 The conditions noted are these: P. falciparum 3D7 erythrocytic growth, LDH absorbance, 72 h; at 2 µM; hits give high values.
The target in assay [5] is Calcium-dependent protein kinase 1 (Plasmodium falciparum (isolate 3D7)) (UniProt P62344). Description: PfCDPK1 kinase inhibitors, biochemical, TCAMS library (AID 1159585; cut-off not given, nearly all actives have IC50 up to about 0.98 µM;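 note: inhibitors leave more ATP so luminescence rises with inhibition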). The conditions noted are these: recombinant PfCDPK1, Kinase-Glo ATP depletion luminescence.
Assay [6] has as its target Plasmodium falciparum protein kinase 6 (PK6, PF3D7_1337100) (UniProt Q8IDW1). Description: PfPK6 kinase inhibitors, biochemical, TCAMS library (AID 1159586). The conditions noted are these: recombinant PfPK6, Kinase-Glo ATP depletion luminescence. Background: In Kinase-Glo more light means more ATP remaining.
In assay [7] the target is Protein kinase 7 (PK7), Plasmodium falciparum 3D7 (PF3D7_0213400) (UniProt Q7YTF7). Description: inhibition of Plasmodium PK7 catalytic activity – biochemical, TCAMS antimalarial set, Kinase-Glo luminescence (AID 1159587). The conditions noted are these: recombinant PfPK7, Kinase-Glo ATP depletion luminescence.
Assay [8] concerns the target Calcium-dependent protein kinase 4 (Plasmodium falciparum (isolate 3D7)) (UniProt Q8IBS5). Description: PfCDPK4 kinase inhibitors, biochemical, TCAMS library (AID 1159588; cut-off not given, nearly all actives have IC50 up to about 0.91 µM). The conditions noted are these: recombinant PfCDPK4, Kinase-Glo ATP depletion luminescence.

Each structure is given as a SMILES string. Values without a mark were called inactive. For some of these results: Entries with a potency or affinity are not part of this list. Calls of active or inactive are those of the source. Unless noted, the rule behind the calls is not given here.

Chain of Calcium-dependent protein kinase 4 (Plasmodium falciparum (isolate 3D7)) (Q8IBS5 whole entry, looked up): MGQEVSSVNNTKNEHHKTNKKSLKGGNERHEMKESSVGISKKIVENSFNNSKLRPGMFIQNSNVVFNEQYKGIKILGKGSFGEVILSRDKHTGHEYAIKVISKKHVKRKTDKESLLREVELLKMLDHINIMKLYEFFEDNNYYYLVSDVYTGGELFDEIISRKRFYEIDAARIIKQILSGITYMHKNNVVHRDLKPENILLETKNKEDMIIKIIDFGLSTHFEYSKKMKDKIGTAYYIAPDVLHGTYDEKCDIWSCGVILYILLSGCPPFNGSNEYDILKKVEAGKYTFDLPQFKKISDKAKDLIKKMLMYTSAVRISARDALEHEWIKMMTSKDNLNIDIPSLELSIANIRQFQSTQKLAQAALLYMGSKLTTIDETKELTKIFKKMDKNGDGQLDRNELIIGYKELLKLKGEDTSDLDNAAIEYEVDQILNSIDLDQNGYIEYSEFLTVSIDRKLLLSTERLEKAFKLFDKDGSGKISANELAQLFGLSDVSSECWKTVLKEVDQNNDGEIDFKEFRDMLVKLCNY
Chain of Plasmodium falciparum protein kinase 6 (PK6, PF3D7_1337100) (Q8IDW1 1-305): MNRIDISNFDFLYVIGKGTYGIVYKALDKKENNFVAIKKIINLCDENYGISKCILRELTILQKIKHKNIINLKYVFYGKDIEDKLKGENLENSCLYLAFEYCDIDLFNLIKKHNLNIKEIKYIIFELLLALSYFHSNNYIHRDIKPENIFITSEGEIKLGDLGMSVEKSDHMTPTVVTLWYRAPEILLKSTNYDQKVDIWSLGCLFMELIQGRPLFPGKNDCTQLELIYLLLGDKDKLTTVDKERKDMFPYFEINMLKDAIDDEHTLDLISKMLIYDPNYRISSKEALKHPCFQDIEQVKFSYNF
Chain of Calcium-dependent protein kinase 1 (Plasmodium falciparum (isolate 3D7)) (P62344 whole entry, looked up): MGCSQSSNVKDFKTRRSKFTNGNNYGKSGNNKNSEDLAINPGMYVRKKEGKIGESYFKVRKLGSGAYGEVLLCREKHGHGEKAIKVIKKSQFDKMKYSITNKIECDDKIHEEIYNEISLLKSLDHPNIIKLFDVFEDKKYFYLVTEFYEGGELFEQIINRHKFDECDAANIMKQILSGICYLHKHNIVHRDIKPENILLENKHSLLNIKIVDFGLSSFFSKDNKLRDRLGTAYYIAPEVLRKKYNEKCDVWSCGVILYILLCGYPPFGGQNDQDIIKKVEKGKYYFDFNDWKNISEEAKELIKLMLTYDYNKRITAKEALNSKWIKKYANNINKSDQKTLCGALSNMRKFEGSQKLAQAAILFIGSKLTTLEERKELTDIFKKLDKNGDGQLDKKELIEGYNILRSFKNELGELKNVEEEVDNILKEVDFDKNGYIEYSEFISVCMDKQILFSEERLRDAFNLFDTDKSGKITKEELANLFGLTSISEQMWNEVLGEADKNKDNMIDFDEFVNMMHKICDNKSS
Chain of Protein kinase 7 (PK7), Plasmodium falciparum 3D7 (PF3D7_0213400) (Q7YTF7 1-343): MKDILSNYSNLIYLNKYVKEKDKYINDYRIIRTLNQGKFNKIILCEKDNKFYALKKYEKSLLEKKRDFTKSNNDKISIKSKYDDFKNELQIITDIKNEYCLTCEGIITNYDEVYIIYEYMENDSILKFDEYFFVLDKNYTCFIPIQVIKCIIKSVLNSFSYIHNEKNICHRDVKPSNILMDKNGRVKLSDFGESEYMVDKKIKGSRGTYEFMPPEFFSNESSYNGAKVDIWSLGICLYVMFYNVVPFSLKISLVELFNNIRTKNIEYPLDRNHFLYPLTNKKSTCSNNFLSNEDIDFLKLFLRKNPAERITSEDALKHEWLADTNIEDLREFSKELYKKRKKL
Chain of L-lactate dehydrogenase (Plasmodium falciparum (isolate CDC / Honduras)) (Q27743 whole entry, looked up): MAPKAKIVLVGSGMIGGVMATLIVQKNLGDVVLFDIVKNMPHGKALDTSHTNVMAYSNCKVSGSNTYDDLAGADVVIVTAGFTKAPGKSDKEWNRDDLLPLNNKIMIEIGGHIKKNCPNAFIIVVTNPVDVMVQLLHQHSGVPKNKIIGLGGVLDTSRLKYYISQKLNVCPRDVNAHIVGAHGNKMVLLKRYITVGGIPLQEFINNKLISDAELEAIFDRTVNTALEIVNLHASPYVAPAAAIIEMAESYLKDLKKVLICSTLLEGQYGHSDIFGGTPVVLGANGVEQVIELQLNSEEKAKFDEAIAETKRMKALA

Usually inhibition stands for the relative decrease from the control value, in per cent. As to `C=CCc1cc(OC)ccc1OCCCOc1c(C)nc(N)nc1N`, the results for the growth inhibition in assay [1] and in assay [4] were 97% (active) and 92% (active), respectively. Further, the inhibition was 67% (active) in assay [2] and -2% in assay [3]. In addition, the result in assay [5], in assay [6], in assay [7] and in assay [8] was inactive.
On to `O=C(Nc1ccc(-c2cccc(-c3nc4ccccc4[nH]3)c2)cc1)Nc1ccc(F)c(F)c1F`, for which the growth inhibition in assay [1] is 96% (active); in assay [4], 100% (active). In addition, the inhibition was 74% (active) in assay [2] and 5% in assay [3]. The result in assay [5], in assay [6], in assay [7] and in assay [8] was inactive.
For `O=c1c2ccccc2[nH]c2cc(Cl)ccc12`, the figures for the growth inhibition in assay [1] and in assay [4] were 86% (active) and 95% (active), respectively. Besides, the inhibition in assay [2] is 24%; in assay [3], 1%. In addition, the result in assay [5], in assay [6], in assay [7] and in assay [8] was inactive.
For `CCC(C)(CC)C(=O)n1ncc2c3c(N)nc(N)nc3ccc21`, the results for the growth inhibition in assay [1] and in assay [4] were 6% and 94% (active), respectively. Moreover, the inhibition in assay [2] was 73% (active); in assay [3] it was -4%. In addition, the result in assay [5], in assay [6], in assay [7] and in assay [8] was inactive.
As to `Cc1cc(C(=O)CN2C(=O)NC3(CCCc4ccccc43)C2=O)c(C)n1Cc1ccc(F)cc1` (stereo not given), the growth inhibition in assay [1] is 53% (active); in assay [4], 92% (active). For the same compound, the inhibition was 4% in assay [2] and 2% in assay [3]. The outcome in assay [5], in assay [6], in assay [7] and in assay [8] was inactive.
On to `Cc1ccc(Nc2nc(C)cc(N3CCN(CCc4ccccc4)CC3)n2)cc1`, for which the growth inhibition in assay [1] is 6%; in assay [4], 93% (active). Also, the inhibition is 6% in assay [2] and -9% in assay [3]. Also, the result in assay [5], in assay [6], in assay [7] and in assay [8] was inactive.
Regarding `Cc1ccc(C2CCN(CCCCNC(=O)c3ccc(NC(=O)c4ccc(Cl)cc4)cc3)CC2)c(OCC2CC2)c1`, the growth inhibition in assay [1] is 95% (active); in assay [4] it was 101% (active). Moreover, the results for the inhibition in assay [2] and in assay [3] were 63% (active) and 0%, respectively. The result in assay [5], in assay [6], in assay [7] and in assay [8] was inactive.
Regarding `O=C(C=Cc1cc([N+](=O)[O-])ccc1Cl)N1CCC(CCN2CCC(c3c[nH]c4ccccc34)CC2)CC1`, the results for the growth inhibition in assay [1] and in assay [4] were 26% and 92% (active), respectively. For the same compound, the results for the inhibition in assay [2] and in assay [3] were 25% and -2%, respectively. The outcome in assay [5], in assay [6], in assay [7] and in assay [8] was inactive.
Consider `O=[N+]([O-])c1nc(Br)n(Cc2ccc(Cl)cc2)n1`, for which the growth inhibition is 95% (active) in assay [1] and 96% (active) in assay [4]. In addition, the inhibition in assay [2] is -3%; in assay [3], -1%. The result in assay [5], in assay [6], in assay [7] and in assay [8] was inactive.
Turning to `CN(C)CCNCc1nc(-c2ccc3c(Nc4ccc(Cl)cc4F)ccnc3c2)cs1`, the growth inhibition in assay [1] was 100% (active); in assay [4], 101% (active). For the same compound, the inhibition in assay [2] is -2%; in assay [3], -9%. The outcome in assay [5], in assay [6], in assay [7] and in assay [8] was inactive.
Turning to `CCN(CCCN1CCCCC1)c1cc(C)nc(Nc2ccc(C)c(F)c2)n1`, the growth inhibition in assay [1] is 92% (active); in assay [4], 102% (active). In addition, the inhibition in assay [2] was 20%; in assay [3], -5%. Also, the result in assay [5], in assay [6], in assay [7] and in assay [8] was inactive.
For the compound `Cc1ccc2c(NN=Cc3ccccc3[N+](=O)[O-])cc(C)nc2c1`, the growth inhibition in assay [1] is 100% (active); in assay [4], 102% (active). Moreover, the values for the inhibition in assay [2] and in assay [3] were 13% and 4%, respectively. Besides, the result in assay [5], in assay [6], in assay [7] and in assay [8] was inactive.
On to `Cc1[nH]c(C)c(-c2ccc(C#Cc3ccc(F)cc3F)cc2)c(=O)c1Br`, for which the growth inhibition in assay [1] is 98% (active); in assay [4], 97% (active). Further, the inhibition in assay [2] was 11%; in assay [3], -1%. For the same compound, the result in assay [5], in assay [6], in assay [7] and in assay [8] was inactive.
For the compound `Cc1ccc(C(=O)c2oc3ccc4c(C)cc(=O)oc4c3c2C)cc1`, the growth inhibition was 48% in assay [1] and 86% (active) in assay [4]. Besides, the values for the inhibition in assay [2] and in assay [3] were -8% and 1%, respectively. For the same compound, the outcome in assay [5], in assay [6], in assay [7] and in assay [8] was inactive.
As for `CCN1CCCC1CNC(=O)c1cc2c(-c3ccc(Cl)cc3)nn(C)c2s1` (stereo not given), the growth inhibition in assay [1] is 20%; in assay [4], 96% (active). The values for the inhibition in assay [2] and in assay [3] were 27% and -9%, respectively. The outcome in assay [5], in assay [6], in assay [7] and in assay [8] was inactive.
As to `Cc1csc(-c2nc(NCCc3c(C)noc3C)ncc2-c2ccsc2)n1`, the growth inhibition was 82% (active) in assay [1] and 90% (active) in assay [4]. The inhibition was 6% in assay [2] and -4% in assay [3]. The outcome in assay [5], in assay [6], in assay [7] and in assay [8] was inactive.
As for `CN1CCN(c2ccnc3ccc(NC(=O)Cc4ccc(OCc5ccccc5)cc4)cc23)CC1`, the growth inhibition in assay [1] was 89% (active); in assay [4] it was 100% (active). Besides, the inhibition was 6% in assay [2] and -1% in assay [3]. For the same compound, the outcome in assay [5], in assay [6], in assay [7] and in assay [8] was inactive.
Regarding `COc1ccc2nccc([C@@H](O)CN3[C@@H]4CC[C@H]3CC(NCc3ccc5c(n3)NC(=O)CS5)C4)c2n1` (stereo not given in full), the growth inhibition in assay [1] was 11%; in assay [4], 99% (active). For the same compound, the inhibition in assay [2] was -1%; in assay [3] it was 4%. Besides, the outcome in assay [5], in assay [6], in assay [7] and in assay [8] was inactive.
`COc1ccc(Cl)c(CC2c3cc(O)c(Cl)cc3CCN2C)c1` (stereo not given): the growth inhibition in assay [1] was 72% (active); in assay [4] it was 98% (active). Besides, the values for the inhibition in assay [2] and in assay [3] were 9% and -1%, respectively. Besides, the outcome in assay [5], in assay [6], in assay [7] and in assay [8] was inactive.
Regarding `Cc1nc(-c2ccc(C(F)(F)F)cn2)sc1C(=O)N1CCc2cc3nccc(N4CCN5CCC[C@H]5C4)c3cc21`, the growth inhibition is 72% (active) in assay [1] and 100% (active) in assay [4]. Besides, the inhibition in assay [2] is 5%; in assay [3], 0%. Further, the outcome in assay [5], in assay [6], in assay [7] and in assay [8] was inactive.

(Values after PubChem BioAssay.)
